Screens: PubChem BioAssay, National Center for Advancing Translational Sciences (NCATS)
Shown are actives, neighbours in structure and some others; about 19% of the full set was active somewhere.
Chronic BCR inh: chronic active BCR signaling inhibition; ABC-DLBCL IkBa-CBG/CBR reporter, luminescence ratio, 4 h; Potency, µM (doses to about 46.1 µM), for inactives: at the highest dose activity change, negative = inhibition, actives largely listed as inhibitors; 340,000 compounds, 0.05% hits; AID 493014; active = well fitted inhibition curve with a large enough effect in the signal ratio, with a control signal flat, not every such curve was filed as active; inconclusive = small, poorly fitted or top-dose-only effect, or effect the other way, or a change in a side signal; the % refers to the signal ratio;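 also: potency is read from the fitted curve at half-maximal effect; plate controls were basal doxycycline-induced cells for no effect and cells given 10 µM MG132 for full effect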
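Compounds up to 46 uM were incubated four hours with TMD8 cells whose green CBG68 luciferase is fused to IkappaBalpha; red CBR luminescence normalised the signal, and concentration-effect curves were fitted to fusion, red and ratio data.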
DT40 TDP1 CPT: DT40-hTDP1 cell growth loss with CPT. chicken DT40 Tdp1-/-;hTDP1 cells + 20 nM CPT, ATP luminescence, 48 h. Potency, µM (top dose mostly 46.2 µM), without a hit: top-dose activity change, negative = growth inhibition, actives largely listed as inhibitors. 420,000 compounds, 12% hits. AID 686979; also: potency is read from the fitted curve at half-maximal effect; % is scaled to controls: 0 for no effect and ±100 for the full control effect; nearly all actives have a fitted effect of over 55% in size
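Chicken DT40 Tdp1-/- cells stably complemented with human TDP1 were seeded at 400 cells/well in medium containing 20 nM camptothecin, exposed to pin-transferred compounds, and grown at 37 °C for at least 48 hr. Viability was read as ATP luminescence.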
MCF10A rerep: inducers of DNA re-replication in MCF 10A breast cells | MCF 10A DNA re-replication, Hoechst nuclear intensity, 48 h | Potency, µM (titrated, usually from 46.1 µM), for the others: top-dose activity, positive = re-replication, hits mostly activators | 350,000 compounds, 2.9% hits | AID 624296; also: potency is read from the fitted curve at half-maximal effect; % of control where 0% means no effect; nearly all actives have a fitted effect of over 50% in size
TDP1 cell noCPT: qHTS for Inhibitors of human tyrosyl-DNA phosphodiesterase 1 (TDP1): qHTS in cells in absence of CPT | Potency, µM (series often up to 46.2 µM), for inactives: at the highest dose activity change, negative = growth inhibition, most hits filed as inhibitors | DT40 Tdp1-/- hTDP1 cells, no CPT, ATP luminescence, 48 h | 420,000 compounds, 15% hits | AID 686978, 2013; also: potency is read from the fitted curve at half-maximal effect; % is scaled to controls: 0 for no effect and ±100 for the full control effect; nearly all actives have a fitted effect of over 55% in size
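Chicken DT40 Tdp1-/- cells complemented with human TDP1, screened without camptothecin (DMSO vehicle only), 400 cells/well. Compounds pin-transferred, cells incubated at 37 °C for at least 48 hr. Growth read as ATP-dependent luminescence (CellTiter-Glo, 30 min at RT).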
SW480 rereplic: induces DNA re-replication in SW480 colon adenocarcinoma cells. Potency, µM (top dose mostly 46.1 µM), inactives show top-dose re-replication activation, most hits filed as activators. 340,000 compounds, 1.8% hits. AID 624297. SW480 DNA re-replication, Hoechst DNA content imaging, 48 h; also: potency is read from the fitted curve at half-maximal effect; % of control where 0% means no effect; nearly all actives have a fitted effect of over 55% in size
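Quantitative HTS format with DMSO vehicle controls; 48 hr drug incubation at 37 C, then 40 min Hoechst staining and scanning imager measurement at 405 nm excitation.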
IL-1B inflam inh: inhibitors of inflammasome signaling (IL-1 beta secretion) | THP-1 LPS/ATP IL-1B secretion, AlphaLISA, 16 h; active compounds read low | 360,000 compounds, 4.7% hits | activity change, % at 57.5 µM; in the data active = activity change below about -50%; inconclusive = mostly about -30% to -49%; also: % is scaled to controls: 0 for no effect and ±100 for the full control effect
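Secreted IL-1B measured by AlphaLISA bead assay after 16 h compound exposure of THP-1 cells; compounds (final up to 57.5 uM) added 1 h before LPS (250 ng/mL) and ATP (1.25 mM) stimulation; lower signal means less secretion.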
Active calls of the source: *; ? = inconclusive; / = not tested or not shown; [ ] = remark or other dose. Unless noted, calls follow the shape of the dose curve; as a rule, active = well fitted curve in the direction sought with a large enough effect; inconclusive = small, poorly fitted or top-dose-only effect, or another doubt; inactive = no such curve, though single readings can be large; an effect the other way counts as inactive or inconclusive.

SMILES	Chronic BCR inh	DT40 TDP1 CPT	MCF10A rerep	TDP1 cell noCPT	SW480 rereplic	IL-1B inflam inh
CCc1ccccc1NC(=S)N(CCCN1CCOCC1)Cc1cccs1	-1%	?	28%	?	2%	5
CC(C)NC(=O)N1CCC2(CC1)CCN(C(=O)c1ccncc1)CC2	/	5%	/	2%	/	/
O=C(CN1c2ccccc2Sc2ccccc21)N/N=C/c1ccc([N+](=O)[O-])cc1	-3%	?	3%	21µM*	-10%	-9
CCOC(=O)c1[nH]c(C)c(C(=O)Nc2cc(Cl)ccc2C)c1C	?	0.15µM*	?	0.16µM*	0.82µM*	49
Cc1ccc(C[n+]2ccccc2)cc1	1%	8.2µM*	5%	9.2µM*	3%[9.22 µM]	46
COc1ccc(NC(=O)c2cc3ccccc3o2)cc1S(=O)(=O)N1CCCCC1	5%	?	?	?	?	-8
O=C(CN1CCC(n2nnc3cc(C(F)(F)F)ccc32)CC1)Nc1ccc2c(c1)CCC2	-3%	?	16%	21µM*	-1%	-50*
Cn1c2ccccc2c2cnn(CC(=O)Nc3ccccc3F)c(=O)c21	/	-9%	/	?	/	/
Cc1ccc(/C=C/c2onc(C)c2S(=O)(=O)N2CCC(C(=O)N3CCCCC3)CC2)cc1	-1%	?	27%	?	-17%	?
COc1cccc(C2=CC(c3ccc(OC)c(OC)c3OC)n3nnnc3N2)c1 (stereo unspecified)	?	-22%	2%	-22%	-4%	-1
CC(C)(C)OC(=O)[C@H](Cc1ccccc1)NC(=O)c1[nH]cnc1C(=O)N[C@@H](Cc1ccccc1)C(=O)OCc1ccccc1	19%	16µM*	-29%	23µM*	-11%[9.22 µM]	0
CCOC(=O)c1c(NC(=O)CSc2nc3cc(Cl)ccc3c(=O)n2Cc2ccco2)sc(C(=O)N(C)C)c1C	-5%	?	?	?	9%	-58*
COc1ccc(/C=N/NC(=O)CCn2cnc(-c3ccccc3)c2-c2ccccc2)cc1	23µM*	1.6µM*	1.6µM*	0.65µM*	3.3µM*	0
CC(C)(C)n1nnnc1C(c1cc2cc3c(cc2[nH]c1=O)OCCO3)N1CCSCC1 (stereo unspecified)	0%	-23%	-12%	-15%	-3%	-51*
Cn1c(=O)c2[nH]c(CCCCCCCCc3nc4ccccc4[nH]3)nc2n(C)c1=O	/	7.3µM*	?	5.2µM*	-2%	-60*
Cc1nc2sc(C(=O)NCc3ccc(Cl)cc3)c(NC(=O)c3ccccc3)c2c(C)c1C	/	13µM*	/	?	/	/
O=C(CC1(O)C(=O)Nc2ccccc21)c1ccccc1 (stereo unspecified)	6%	?	6%	2%	-15%	-18
Cc1ccc(-c2noc(C(C)NC(=O)c3ccco3)n2)cc1 (stereo unspecified)	/	16µM*	/	12µM*	/	/
Cc1ccc(S(=O)(=O)N2CCOC2CNC(=O)C(=O)NCCCc2ccccc2)cc1 (stereo unspecified)	0%	?	15%	18µM*	-2%	6
CCOc1ccccc1Nc1sc(C(=O)c2ccc(Cl)cc2)c(N)c1C(=O)NCCc1ccccc1	1%	4.6µM*	/	21µM*	/	/
CN(C(=O)CSc1nc2ccccc2c(=O)n1-c1ccccc1Cl)C1CCS(=O)(=O)C1 (stereo unspecified)	-11%	-23%	11%	?	-7%	-1
COc1ccc(C)c2sc(N(CCN(C)C)C(=O)c3ccc4ccccc4c3)nc12	?	18µM*	0%	?	-15%	-54*
COc1cc2ccccc2cc1C(=O)OCC(=O)c1c(N)n(C)c(=O)n(C)c1=O	-1%	-4%	-4%	?	-7%	-14
Cc1cnc(C(=O)O)cn1	/	/	-1%	/	-4%	/
Cc1cccc(CNc2ncncc2-c2cccc(NS(C)(=O)=O)c2)c1	/	-21%	/	-29%	/	/
SMILES	Chronic BCR inh	DT40 TDP1 CPT	MCF10A rerep	TDP1 cell noCPT	SW480 rereplic	IL-1B inflam inh
CCCN1Cc2cccc(C(=O)Nc3ccc(OC)cc3OC)c2C1=O	/	?	/	23µM*	/	/
CCc1nc2c(OCC(=O)C(C)(C)C)cccn2c1N(C)C(=O)Nc1ccccc1OC	/	?	/	-27%	/	12
COc1cccc(CN(CCC(C)C)S(=O)(=O)c2cc(Br)ccc2Br)c1	/	18µM*	?	16µM*	-6%	13
COCCNC(=O)c1nn(-c2ccc(C)cc2)c(=O)n(C)c1=O	/	-7%	/	-13%	/	/
O=C(Cc1cccs1)NNC(=S)NC(=O)c1ccccc1	0%	?	?	15µM*	-4%	0
CC(C)(C)C(=O)Cn1ncc(Br)c(Br)c1=O	?	4.6µM*	5.8µM*	1.8µM*	7.3µM*	-100*
O=C1CNC(=S)N1Cc1ccccc1Cl	1%	5%	0%	-5%	?	-4
